Results from ChEMBL document CHEMBL4513146, “CO-ADD screening of Karazin Kharkiv National University (Ukraine) compounds”.
Potency and affinity values are given separately.

Columns and labels:
Staphylococcus aureus = details: Concentration 32 ug.mL-1;; ASSAY_TEST Inhibition of Bacterial Growth; detection method Absorption (OD600); MEDIA CAMHB; plate type 384well; NBS; CORNING #3640; time 18 hr
Escherichia coli = details: Concentration 32 ug.mL-1;; ASSAY_TEST Inhibition of Bacterial Growth; detection method Absorption (OD600); MEDIA CAMHB; plate type 384well; NBS; CORNING #3640; time 18 hr

| Structure (SMILES) | Inhibition (Staphylococcus aureus) [%] | Inhibition (Escherichia coli) [%] |
| --- | --- | --- |
| CCOc1ccccc1NC(=O)Cn1nc2c(Oc3cccc(OC)c3)nccn2c1=O | 11.72 | -4.66 |
| COc1cccc(-n2ccn3c(SCC(=O)c4cc(C)c(C)cc4C)nnc3c2=O)c1 | 15.67 | -4.7 |
| COc1ccc(C)cc1NC(=O)CSc1nc2ccccc2n2cnnc12 | 16.59 | 4.56 |
| COc1ccccc1-n1ccn2c(=O)n(Cc3ccc(F)cc3Cl)nc2c1=O | 9.6 | -2.36 |
| CCc1ccccc1Sc1nccn2c(=O)n(CC(=O)Nc3cc(Cl)c(OC)cc3OC)nc12 | -16.84 | -7.56 |
| CCc1nnc2ccc(S(=O)(=O)N(Cc3ccccc3F)c3ccc(OC)cc3)cn12 | 11.76 | -5.17 |
| COc1ccc(OC)c(NC(=O)Cn2nc3ccc(SCc4ccc(Cl)cc4)nn3c2=O)c1 | -2.6 | -8.88 |
| CCc1cccc(NC(=O)Cn2nc3nc(N4CCCCCC4)ccn3c2=O)c1 | 0.41 | -5.25 |
| O=C(Cn1nc2c3c4c(sc3ncn2c1=O)CCCC4)Nc1ccc2c(c1)OCO2 | -0.05 | -3.47 |
| Cc1c(Cl)cccc1-n1ccn2c(=S)[nH]nc2c1=O | 26.02 | 0.89 |
| Cc1ccc(C)c(C(=O)CSc2nnc3c(=O)n(-c4ccc(F)c(F)c4)ccn23)c1 | 18.46 | 1.4 |
| Cc1ccc(NC(=O)CSc2nnc3n(CC4CCCO4)c(=O)c4sccc4n23)cc1F (centres undefined) | 4.36 | -6.16 |
